Data taken from PubChem BioAssay AID463173 (ICCB-Longwood Screening Facility, Harvard Medical School, 2010).
About 4,300 (8.3%) of roughly 52,000 compounds were called active. The sample holds actives, similar compounds and a random draw of the others, so the mix is not that of the screen. A number with no mark means an inactive call. No stated cut-off is given here; in the data, active means survival mostly below about 52% (no sharp cut-off); inactive means mostly above about 56%.

Tested on: DeltatarO mutant
Assay: growth inhibition of S. aureus wild type versus tarO mutant, primary screen, teichoic acid synthesis inhibitors, RN4220, OD600 (AID 463173)
Conditions: OD600, 18 h, active compounds read low, screened at 18.75 µg/mL (by protocol)

Row | Structure (SMILES) | survival
1 | Cc1ccc(C(=O)CSc2nc(C)cc(C)c2C(=O)Nc2cccc(C)c2)cc1 | 43%
2 | CCOc1ccc(-c2nonc2NC(=O)c2oc3ccc(F)cc3c2C)cc1 | 117%
3 | CCc1c(CN2CCN(c3ccc(F)cc3)CC2)csc1C | 38% (active)
4 | O=C(Nc1nnc(S(=O)(=O)N2CCCCC2)s1)c1ccc(Cl)cc1 | 37% (active)
5 | Cc1c(CNC2CCCCCC2)c(C(=O)O)c(C)n1Cc1ccc(F)cc1Cl | 80%
6 | CCOc1ccc(-n2nc(CO)c(C(=O)NCCCc3ccccc3)n2)cc1 | 89%
7 | COc1ccc(CCNC(=O)C2CCCN(c3nc4c(C)cc(C)cc4s3)C2)cc1OC (stereo not drawn) | 81%
8 | Cc1ccn2c(Nc3ccc4c(c3)OCO4)c(-c3ccc(C)o3)nc2c1 | 81%
9 | COCCNC(=O)CCC(=O)N1Cc2cccc(OC)c2Oc2ncccc21 | 89%
10 | COc1cccc(NC(=O)c2ccc(CNS(=O)(=O)c3ccc4c(c3)C(C)(C)C(=O)N4C)cc2)c1 | 51%
11 | Cc1ccc(N2CCN(C(=O)C3CCN(c4ncnc5c4nc4n5CCCCC4)CC3)CC2)c(C)c1 | 79%
12 | O=c1[nH]c2ccccc2nc1/C=C(\O)c1ccccc1 | 83%
13 | O=C(CCn1c(=O)c2cccn2c2cccnc21)N1CCN(c2cccc(C(F)(F)F)c2)CC1 | 39% (active)
14 | CC(SC(=S)N1CCCCCC1)C(=O)O (stereo not drawn) | 90%
15 | COc1cccc(CNC(=O)CCc2nnc3n(CC(C)C)c(=O)c4ccccc4n23)c1 | 85%
16 | Cc1ccc(NC(=O)c2cc3c(Cl)nc4ccc(C)cc4c3s2)c(Cl)c1 | 68%
17 | O=C(CSc1ccccc1)Nc1ccc2c(c1)OCO2 | 100%
18 | O=C1CC(c2ccccc2)Sc2nc3ccccc3n21 (stereo not drawn) | 66%
19 | Cc1ccc(Nc2cc(C)nc3nc(Cc4ccc(Cl)cc4)nn23)cc1 | 52%
20 | Cn1ccc2c(OCC(=O)Nc3ccc(OC(F)(F)F)cc3)cccc2c1=O | 95%
21 | Cc1cccc(-n2c(C)nc3cc(C(=O)NCCC4=CCCCC4)ccc32)c1 | 71%
22 | COc1ccccc1N1CCN(C(=O)c2cc3c(=O)n(C)c4ccccc4c3s2)CC1 | 73%
23 | CCc1ccccc1NS(=O)(=O)c1cc(Br)cc2c1N(C(=O)C1CC1)CC2 | 52% (active)
24 | CCOc1cc(CNC(=O)CN2CCSc3ccccc32)cc(OCC)c1OCC | 85%
25 | Cc1ccc(C(=O)c2cn(CC(=O)Nc3ccc(C)cc3Cl)c3nc(C)ccc3c2=O)cc1 | 99%
26 | O=C(CCn1ccc2cc(S(=O)(=O)N3CCCC3)ccc21)NCc1cccc(Cl)c1 | 17% (active)
27 | COc1ccc2oc(=O)cc(CN3CCN(c4ccccc4F)CC3)c2c1 | 72%
28 | CCc1ccc(NC(=O)CN2C(=O)CC(c3ccccc3)Sc3ccccc32)cc1 (stereo not drawn) | 113%
